Among all 410,000 compounds or so, about 7,200 (1.8%) were called active. Inconclusive results (about 7%) are left out. The entries come from a sample that favours actives as a whole. Unmarked numbers belong to inactive results. Calls follow the shape of the dose curve; as a rule, active = well fitted activation curve with a large enough effect; inconclusive = small, poorly fitted or top-dose-only effect, or another doubt; inactive = no such curve, though single readings can be large or run the other way.
Experiment: qHTS of TDP-43 Inhibitors; also: nearly all actives have a fitted effect of over 50% in size; as to growth rescue (activation): % of control where 0% means no effect
Details: TDP-43 expressing yeast growth rescue, BacTiter-Glo, 24 h; series mostly up to 46.1 µM; growth rescue (activation): at the top concentration
Excerpt: The goal of this project is to identify new chemical probes capable of reversing the toxicity associated with TDP-43 which is associated with frontotemporal lobar degeneration and amyotrophic lateral sclerosis. These compounds will provide a complementary approach to deciphering the tangled mechanisms of toxicity and protection that we have uncovered through genome-wide genetic screens and are beginning to uncover in a large-scale proteomics analysis with mass spectroscopy.
To this end, a miniaturized assay was developed to be screened against the Molecular Libraries Small Molecule Repository (MLSMR) to discover TDP-43 inhibitors. Please note that in the set-up this yeast-based assay compounds that inhibit as TDP-43, have a read-out as activators.
NIH Chemical Genomics Center [NCGC]
NIH Molecular Libraries Probe Centers Network [MLPCN]
Assay Submitter (PI): Susan Lindquist, Whitehead Institute/MIT
Dispense 2.5 microL yeast galactose medium per 1536-well plate, pin compound, dispense 2.5 microL TDP-43 expressing yeast in galactose medium at OD600=0.02 (pregrown in raffinose medium to mid-log phase) per well, incubate for 24 hr at 30 deg C, and cell growth will be measured using 5 microL of Bactiter/Glo reagent to entire plate and read using Luminescence Protocol in ViewLux.
With `Cc1c(Cl)cccc1NC(=O)C1CCCN(c2ncnc3onc(C)c23)C1` (configuration not stated) the “growth rescue (activation)” value was 7.94%. With `Cc1ccc(CN2CCCn3nc(C(=O)NCc4ccccc4Cl)cc3C2=O)cc1` the “growth rescue (activation)” value was 19.2%. In the case of `Cc1ccc2nc(COc3ccc(NC(=O)COc4ccccc4F)cc3)cc(=O)n2c1`, the “growth rescue (activation)” value is reported as -13.1%. In the case of `CC(C)c1ccc(Nc2nnc(SCC(=O)c3nnc(-c4ccccc4)o3)s2)cc1`, the Potency is reported as 20 µM (active). In the case of `CCn1c2ccccc2c2cc(CC(N)=O)ccc21`, the “growth rescue (activation)” value is reported as 7.64%. In the case of `Cc1cc(NC(=O)CSc2nccn2-c2ccc([N+](=O)[O-])cc2)no1`, the “growth rescue (activation)” value is reported as 20.5%. In the case of `O=C(CCc1nc(CN2CCN(S(=O)(=O)c3ccc(Br)cc3)CC2)no1)N1CCCCC1`, the “growth rescue (activation)” value is reported as -11%. With `Cc1nc2nc3c(cn2n1)C(=O)CC(c1ccccc1)C3` (configuration not stated) the “growth rescue (activation)” value was 13.9%. With `COc1ccc(CN2CC(C(=O)NC3CCCCC3)CC2=O)cc1` (configuration not stated) the “growth rescue (activation)” value was 14.9%. With `Cc1nc2ccccn2c(=O)c1NC(=O)c1c(F)cccc1F` the “growth rescue (activation)” value was 14.4%. In the case of `COC(=O)c1ccc(-c2nc3cc(NC(C)=O)ccc3o2)cc1`, the “growth rescue (activation)” value is reported as -7.21%. With `COc1ccc2oc(C(=O)NCC(Cc3ccccc3)N(C)C)c(C)c2c1` (configuration not stated) the “growth rescue (activation)” value was -16.2%. In the case of `O=c1[nH]snc1-c1c(Cl)cccc1Cl`, the Potency is reported as 17.8 µM (active). For `Cc1ccc2cccc(NC(=O)c3cccc4ccccc34)c2n1`, the “growth rescue (activation)” value was 27.2%. In the case of `COc1ccc(-c2nc(CCNC(=O)c3ccc(Br)o3)cs2)cc1`, the Potency is reported as 12.6 µM (active). For `COc1ccc(-c2cn3nc(N4CCCC(C(=O)NCCCOC(C)C)C4)sc3n2)cc1` (configuration not stated), the “growth rescue (activation)” value was 21.4%. With `Cc1cc(C)cc(NC(=O)Cn2nc(N3CCN(c4ccccc4)CC3)ccc2=O)c1` the “growth rescue (activation)” value was 20.2%. In the case of `CC(=O)NNC(=O)c1csc(Cc2c(Cl)sc3ccc(Cl)cc23)n1`, the “growth rescue (activation)” value is reported as 2.99%. For `COc1ccc(CC(=O)N/N=C/c2cc([N+](=O)[O-])cc(Br)c2O)cc1`, the Potency was 6.31 µM (active). For `O=C(NCc1cccnc1)C(=O)NCC(c1cccnc1)N1CCN(c2ccccc2)CC1` (configuration not stated), the “growth rescue (activation)” value was 6.7%. With `COc1cc(OC)cc(C(=O)Nc2cc3nn(-c4ccccc4)nc3cc2Cl)c1` the “growth rescue (activation)” value was 2.89%. For `Cc1c(C(N)=O)sc2ncn(CCOc3ccccc3)c(=O)c12`, the “growth rescue (activation)” value was 1.28%. In the case of `CS(=O)(=O)N(CC(O)Cn1c2ccccc2c2ccccc21)c1cccc2ccccc12` (configuration not stated), the “growth rescue (activation)” value is reported as -13.6%. In the case of `COc1ccccc1N1CCN(C2C(=O)c3ccccc3N2C(C)=O)CC1` (configuration not stated), the “growth rescue (activation)” value is reported as 25.8%. With `COc1ccc(CNC(=O)c2ccc(-c3cccnc3)c3ccoc23)cc1OC` the “growth rescue (activation)” value was 0%. With `C/C(=N\N)c1c(-c2ccccc2)c2cc(Br)ccc2[nH]c1=O` the “growth rescue (activation)” value was -15.3%. With `CC1CCc2noc(NC(=O)c3ccc([N+](=O)[O-])cc3)c2C1` (configuration not stated) the “growth rescue (activation)” value was 6.42%. In the case of `COc1ccc(CC(=O)Nc2nnc3n2CCS3)cc1OC`, the “growth rescue (activation)” value is reported as -14.5%. For `CCCc1c(-c2ccccc2F)ncn1Cc1ccccc1OC`, the “growth rescue (activation)” value was 15.3%. For `CCCCOc1ccc(NC(=O)CSCC(=O)OCC)cc1`, the Potency was 12.6 µM (active). In the case of `O=C1N(Cc2ccccc2)c2ccc(Cl)cc2C1(O)c1c[nH]c2ccccc12` (configuration not stated), the “growth rescue (activation)” value is reported as 25.9%. With `CSc1nc(-c2ccc(F)cc2)nc2c1Cc1c(CO)cnc(C)c1O2` the “growth rescue (activation)” value was 21.5%. For `CC(NC(=O)c1cc(Sc2ccc(F)cc2F)nc2ccccc12)c1ccccc1` (configuration not stated), the “growth rescue (activation)” value was 17.5%. For `CN(O)C(=S)c1ccccc1`, the Potency was 3.55 µM (active). In the case of `CCOc1ccc(Nc2ncnc3scc(-c4ccc(OC)cc4)c23)cc1`, the “growth rescue (activation)” value is reported as -16.3%. In the case of `Cc1ccccc1S(=O)(=O)NC(=O)C1(C)CCN1C(=O)Cc1ccc(Cl)cc1Cl` (configuration not stated), the “growth rescue (activation)” value is reported as 0%. In the case of `Cn1cc(S(=O)(=O)NC(c2ccccc2)c2ccccc2)c(=O)n(C)c1=O`, the “growth rescue (activation)” value is reported as -11.6%. For `O=C(CSc1ccc(-c2ccc(-n3cccn3)cc2)nn1)Nc1ccc([N+](=O)[O-])cc1`, the “growth rescue (activation)” value was 12.4%. With `O=C1C=C(c2ccnc3cc(Cl)ccc23)C[C@@H](c2ccc3c(c2)OCO3)C1` the Potency was 22.4 µM (active). With `CCCN(CCC)c1ccc(C(O)c2nnc(-c3ccccc3)o2)cc1` (configuration not stated) the “growth rescue (activation)” value was -5.35%. With `CCc1nn(CCCC(=O)NCc2ccccc2OC)c(=O)c2cc3occc3n12` the “growth rescue (activation)” value was 0%. For `Cc1ccc(C)c(NC(=O)C2CCCN(S(=O)(=O)c3cn(C)cn3)C2)c1` (configuration not stated), the “growth rescue (activation)” value was 16.4%. For `O=C(Nc1c(C(=O)N2CCN(c3ccc(F)cc3)CC2)oc2ccccc12)c1ccco1`, the “growth rescue (activation)” value was 0%. In the case of `Cc1ccc(CNC(=O)CCc2c(C)nc3c(c(C)nn3-c3ccccc3)c2C)cc1`, the “growth rescue (activation)” value is reported as 7.91%. For `Cn1c(SCC(=O)NC2CCCCC2)nnc1-c1cc2ccccc2o1`, the “growth rescue (activation)” value was -2.43%. In the case of `O=C(c1cc(-c2ccc(O)cc2)on1)N1CCCc2ccccc21`, the Potency is reported as 12.6 µM (active). For `CCc1cc2c(cc3c(=O)n(CC(=O)NCCc4ccc(OC)c(OC)c4)ncn32)s1`, the “growth rescue (activation)” value was 7.79%. With `COC(=O)CSc1ncnc2c1cnn2-c1ccc(C)cc1C` the Potency was 17.8 µM (active). For `Cn1c(=O)c2c(ncn2CC(=O)Nc2cccc(C(F)(F)F)c2)n(C)c1=O`, the “growth rescue (activation)” value was 20.5%. In the case of `CCOC(=O)C1CCCN(C(=O)Cn2ncc3c(C)n(Cc4ccc(F)cc4)c(C)c3c2=O)C1` (configuration not stated), the “growth rescue (activation)” value is reported as 14.2%. For `Cc1ccc2cc(/C=N/NC(=O)[C@@H]3CCCN3)c(Cl)nc2c1`, the Potency was 4.47 µM (active). For `O=C(Nc1ccc2c(c1)OCO2)C1CC(c2c(F)cccc2Cl)=NO1` (configuration not stated), the Potency was 10 µM (active).

From PubChem BioAssay AID652104 (National Center for Advancing Translational Sciences (NCATS), 2013)
Potency is read from the fitted curve at half-maximal effect.
